Assay results: PubChem BioAssay (Tox21)
Records with an inconclusive call do not appear. Values without a mark were called inactive. Calls of active or inactive are those of the source. The call rests on the fitted dose curve. Positions of bridges follow the written chain, without caps; N, C: chain ends. Non-standard residues stand in square brackets, D forms with d. Residues, ends and D or L forms follow the SMILES beside them. hArg = N=C(N)NCCCC[C@H](N)C(=O)O; Mpa = O=C(O)CCS

What follows are compounds tested against Thyrotropin receptor (Homo sapiens) (UniProt P16473) (assay: qHTS assay to identify small molecule agonists of the thyroid stimulating hormone receptor (TSHR) signaling pathway (AID 1224843; further: nearly all actives have a fitted effect of over 45% in size)). Settings: TSHR-HEK293 cells, cAMP HTRF, agonist mode, 30 min; series mostly up to 92.4 µM.
Text: National Center for Advancing Translational Sciences [NCATS]
NIH Chemical Genomics Center [NCGC]
U.S. Environmental Protection Agency [EPA]
National Institutes of Environmental Health Sciences [NIEHS]
National Toxicology Program [NTP]
U.S. Food and Drug Administration [FDA]
TSHR is the receptor for thyrotropin (thyroid stimulating hormone or TSH), a member of the glycoprotein hormone family. TSH is released by the anterior pituitary gland and is the main regulator of thyroid gland growth and development. Upon binding circulating thyrotropin, a G-protein signal cascade activates adenylyl cyclase and […] cAMP concentration is increased. cAMP is a key second messenger involved extensively in cellular signal transduction pathways associated with the majority of G-protein coupled receptors (GPCRs). The activation of these GPCRs by neurotransmitters, lipids, nucleotides, peptides and hormones results in the activation or the inhibition of plasma membrane-bound adenylate cyclase through heterotrimeric G-proteins. A cell-based TSHR assay was used to screen the Tox21 10K library for compounds that can modulate TSHR in agonist mode.
Tox21 Assay Protocol Summary:
TSHR-Hek293 cells were dispensed at 800 cells/4uL/well in 1536-well white plates using a Multidrop dispenser. […] The plates were incubated at room temperature for 30 min. 2.5 ul/well of cAMP-d2 and 2.5ul/well of anti-cAMP-cryptate was added respectively into the assay plates using a Flying Reagent Dispenser. After 1 hr incubation at room temperature, the fluorescence intensity in the plates was measured using an Envision plate reader. Each test compound was measured at 15 concentrations and in triplicates.
On the % scale 0 is the no-effect control and ±100 the full control effect.

Thyrotropin receptor (Homo sapiens), sequence (P16473 whole entry, looked up): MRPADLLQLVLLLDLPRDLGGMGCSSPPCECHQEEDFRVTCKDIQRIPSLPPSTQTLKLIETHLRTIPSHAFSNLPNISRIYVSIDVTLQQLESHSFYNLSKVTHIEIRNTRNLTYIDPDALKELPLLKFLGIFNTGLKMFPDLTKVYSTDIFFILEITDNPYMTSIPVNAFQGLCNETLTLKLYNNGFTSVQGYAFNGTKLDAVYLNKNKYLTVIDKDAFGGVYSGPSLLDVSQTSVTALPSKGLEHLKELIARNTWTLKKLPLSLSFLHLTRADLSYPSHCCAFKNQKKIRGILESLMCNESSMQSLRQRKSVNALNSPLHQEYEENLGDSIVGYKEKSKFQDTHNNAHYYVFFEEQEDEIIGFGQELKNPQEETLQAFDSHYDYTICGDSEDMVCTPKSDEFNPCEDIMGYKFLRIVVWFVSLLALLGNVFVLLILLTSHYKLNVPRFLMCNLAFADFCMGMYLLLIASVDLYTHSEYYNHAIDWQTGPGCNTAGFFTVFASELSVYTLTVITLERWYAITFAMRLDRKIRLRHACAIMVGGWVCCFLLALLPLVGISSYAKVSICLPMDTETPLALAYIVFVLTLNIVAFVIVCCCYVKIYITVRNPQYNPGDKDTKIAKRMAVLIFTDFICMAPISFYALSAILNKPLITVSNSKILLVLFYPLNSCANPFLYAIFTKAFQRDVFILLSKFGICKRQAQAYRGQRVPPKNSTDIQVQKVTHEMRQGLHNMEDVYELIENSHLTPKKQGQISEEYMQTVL

Q: With Cc1ccc(C)c([N+](=O)[O-])c1 as the compound, how does the outcome read?
A: inactive

Q: With CC(O)CC(C)O (stereo not given) as the compound, how does the outcome read?
A: inactive

Q: How did the outcome turn out when Nc1nnnn1-c1ccccc1 was run?
A: inactive

Q: For COc1cc(/C=C/C(N)=O)cc(OC)c1OC, which outcome is on record?
A: inactive

Q: Which outcome does the source give for Cc1c(Cl)cccc1Cl here?
A: inactive

Q: With CN(C)CCN(C)CCO as the compound, how does the outcome read?
A: inactive

Q: For CO[C@@]1(NC(=O)Cc2cccs2)C(=O)N2C(C(=O)O)=C(COC(N)=O)CS[C@@H]21, which outcome is on record?
A: inactive

Q: With CCC(C)OC(C)CC (stereo not given) as the compound, how does the outcome read?
A: inactive

Q: Which outcome does the source give for C=CCCCCCCCCC(=O)OCCCC here?
A: inactive

Q: How did the outcome turn out when CC(C)CO was run?
A: inactive

Q: For O=C(O)CSCC(=O)NC1CCSC1=O (stereo not given), which outcome is on record?
A: inactive

Q: C=CC/C=C/C was tested. Which outcome did it give?
A: inactive

Q: CN(C)C(C)(C)CO was tested. Which outcome did it give?
A: inactive

Q: With CCc1occc(=O)c1O as the compound, how does the outcome read?
A: inactive

Q: How did the outcome turn out when CO[Si](CCCn1c(=O)n(CCC[Si](OC)(OC)OC)c(=O)n(CCC[Si](OC)(OC)OC)c1=O)(OC)OC was run?
A: inactive

Q: For CC(S)C(C)S (stereo not given), which outcome is on record?
A: inactive

Q: Cc1cc(-c2ccccc2)nnc1NCCN1CCOCC1 was tested. Which outcome did it give?
A: inactive

Q: For COC(=O)c1ccccc1C(=O)O, which outcome is on record?
A: inactive

Q: For Cc1ccccc1C(N)=O, which outcome is on record?
A: inactive

Q: How did the activation turn out when CCOC(CN1CCN(CC(C)C(=O)c2ccccc2)CC1)c1ccccc1 (stereo not given) was run?
A: -4.32% [at 19 µM]

Q: CC(CO)(CO)CO was tested. Which outcome did it give?
A: inactive

Q: For O=C(Cl)c1ccccc1[N+](=O)[O-], which outcome is on record?
A: inactive

Q: With C=C(C)[C@@H]1CC=C(C)C(=O)C1 as the compound, how does the outcome read?
A: inactive

Q: With COc1nc(N)nc2nc[nH]c12 as the compound, how does the outcome read?
A: inactive

Q: Which outcome does the source give for O=C1OCCO1 here?
A: inactive

Q: OCCN1CCOCC1 was tested. Which outcome did it give?
A: inactive

Q: How did the outcome turn out when CCCCOC(=O)[C@H](C)O was run?
A: inactive

Q: How did the outcome turn out when C=CCCCC was run?
A: inactive

Q: With OCC(O)CN1CCN(c2ccccc2)CC1 (stereo not given) as the compound, how does the outcome read?
A: inactive

Q: How did the outcome turn out when NC(=O)[C@@H]1CSSCCC(=O)N[C@@H](CCCCN=C(N)N)C(=O)NCC(=O)N[C@@H](CC(=O)O)C(=O)N[C@@H](Cc2c[nH]c3ccccc23)C(=O)N2CCC[C@H]2C(=O)N1 ([Mpa][hArg]GDWPC-NH2; disulfide 1-7) was run?
A: inactive

Q: Which outcome does the source give for O=C1CCC(=O)N1Cl here?
A: inactive

Q: With COC(=O)CCCCC(CCSS/C(CCO)=C(\C)N(C=O)Cc1cnc(C)nc1N)SC(C)=O (stereo not given) as the compound, how does the outcome read?
A: inactive

Q: C=Cc1ccc(C(C)(C)C)cc1 was tested. Which outcome did it give?
A: inactive

Q: For O=C(O)[C@H](O)c1ccccc1, which outcome is on record?
A: inactive

Q: How did the outcome turn out when NCCOCCN was run?
A: inactive

Q: Which outcome does the source give for CCCc1ccc(O)cc1 here?
A: inactive

Q: With CC(C)=CCC/C(C)=C/COC=O as the compound, how does the outcome read?
A: inactive

Q: CCCCCCC1(C)CCC(=O)O1 (stereo not given) was tested. Which outcome did it give?
A: inactive

Q: O=C(Cn1ccnc1[N+](=O)[O-])NCc1ccccc1 was tested. Which outcome did it give?
A: inactive

Q: CC(C)c1ccc(C=O)cc1 was tested. Which outcome did it give?
A: inactive
